# According to paper PMC4336329 (PLoS ONE, 2015):
# Among all 310,000 compounds or so, about 14,000 (4.5%) showed an effect of 50% or more. Effects have a minus sign here. What follows is part of a selection rich in strong results, with near analogues and random picks from the rest.
# Target: human ether-à-go-go-related gene (hERG) potassium channel (human, UniProt Q12809)
# Assay: primary screen, population patch clamp on CHO cells stably expressing hERG; higher = less effect of the substance
# 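Note: peak tail current of the secondary pulse compared with the same well before compound.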
# human ether-à-go-go-related gene (hERG) potassium channel, sequence (Q12809 whole entry, looked up): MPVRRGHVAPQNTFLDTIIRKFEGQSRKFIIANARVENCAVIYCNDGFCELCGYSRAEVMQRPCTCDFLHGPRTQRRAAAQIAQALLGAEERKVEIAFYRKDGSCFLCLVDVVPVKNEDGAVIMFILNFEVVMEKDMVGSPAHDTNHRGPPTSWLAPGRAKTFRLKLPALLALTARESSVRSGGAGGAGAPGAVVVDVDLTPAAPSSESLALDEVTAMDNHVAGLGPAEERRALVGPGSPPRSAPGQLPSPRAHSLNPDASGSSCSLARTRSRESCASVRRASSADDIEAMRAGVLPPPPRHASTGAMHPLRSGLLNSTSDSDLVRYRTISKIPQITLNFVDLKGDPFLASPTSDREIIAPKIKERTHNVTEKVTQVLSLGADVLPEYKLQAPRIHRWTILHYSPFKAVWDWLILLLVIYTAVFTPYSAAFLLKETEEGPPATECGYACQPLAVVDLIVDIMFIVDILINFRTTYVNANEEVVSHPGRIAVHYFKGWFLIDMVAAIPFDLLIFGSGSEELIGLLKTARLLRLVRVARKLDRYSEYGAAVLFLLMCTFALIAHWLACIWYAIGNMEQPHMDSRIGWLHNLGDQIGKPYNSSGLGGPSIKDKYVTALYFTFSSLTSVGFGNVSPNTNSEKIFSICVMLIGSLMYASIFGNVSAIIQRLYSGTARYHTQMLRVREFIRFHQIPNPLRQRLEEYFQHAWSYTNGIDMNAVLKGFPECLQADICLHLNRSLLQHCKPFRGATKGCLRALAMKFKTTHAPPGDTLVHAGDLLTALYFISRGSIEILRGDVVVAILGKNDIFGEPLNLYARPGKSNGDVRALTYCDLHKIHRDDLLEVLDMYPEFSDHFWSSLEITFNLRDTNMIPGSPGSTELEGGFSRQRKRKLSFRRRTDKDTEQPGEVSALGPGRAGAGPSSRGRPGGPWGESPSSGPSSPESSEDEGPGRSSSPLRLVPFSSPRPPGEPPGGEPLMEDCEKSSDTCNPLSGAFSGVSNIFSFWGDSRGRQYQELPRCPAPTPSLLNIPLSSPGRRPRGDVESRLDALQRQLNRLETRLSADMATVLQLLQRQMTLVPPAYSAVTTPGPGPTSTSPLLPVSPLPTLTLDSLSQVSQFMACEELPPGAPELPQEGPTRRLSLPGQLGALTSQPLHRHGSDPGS
row,Structure (SMILES),"hERG current change (%, negative = inhibition) at 10uM [%]"
1,COc1ccc(C(=O)NCCCc2nc3ccccc3n2Cc2cc(C)ccc2C)cc1OC,-39.7
2,CC1(C)CC(=O)c2c(O)cc(OCC(=O)Nc3ccc(CCO)cc3)cc2O1,-21.4
3,CCCCCCn1c(SCCN2CCOCC2)nc2c1c(=O)[nH]c(=O)n2C,-74.6
4,COc1ccc(C2Nc3ccccc3C(=O)N2Cc2ccccc2)cc1COc1ccccn1 (stereo not drawn),-49.4
5,COc1cc(C2NC(=O)NC(C)=C2C(C)=O)cc(OC)c1OC (stereo not drawn),9.41
6,CCN(CC)CCNC(=O)NC(=O)c1ccc(Cl)cc1,-63
7,CCCCCc1ccc(OCCCC[n+]2cccc(C)c2)c(CCCCC)c1.[Cl-],-71.1
8,COc1cc(C(=O)Nc2ncccc2C)ccc1OCC(=O)N1CCOCC1,-4.78
9,COc1cccc(NC(=O)CCC(=O)NCc2ccco2)c1,17.2
10,COc1ccc2[nH]c3c(c2c1)CCN1C(=O)N([C@@H](C)C(=O)NCc2ccco2)C(=O)[C@]31C,-53.8
11,Cl.Oc1cccc(Nc2c3ccccc3nc3ccccc23)c1,-17.6
12,COc1ccc(NC(=O)c2cccc(NC(=O)c3ccccc3)c2)cc1,2
13,COCCn1c(=O)[nH]c2cc(C(=O)NCC3CCCO3)ccc2c1=O (stereo not drawn),-7.76
14,COc1ccccc1CC(=O)N(CCC1=CCCCC1)c1c(N)n(Cc2ccccc2)c(=O)[nH]c1=O,-12
15,COc1cc(OC)c(N2CC34C=CC(O3)C(C(=O)O)C4C2=O)cc1Cl (stereo not drawn),4.99
16,Cn1c(N2CCOCC2)cc(=O)n(C)c1=O,-18.2
17,Cl.OCCNCc1cc(Br)ccc1OCc1ccc(Cl)cc1,-66.6
18,C=C(C)Cn1c(SCCN2CCOCC2)nc2c1c(=O)[nH]c(=O)n2C,-4.61
19,CCN(C(=O)COC(=O)C1CCN(S(=O)(=O)c2ccc(C)c(C)c2)CC1)C1CCS(=O)(=O)C1 (stereo not drawn),-7.82

row,Structure (SMILES),"hERG current change (%, negative = inhibition) at 10uM [%]"
1,Cc1cccc2[nH]c(CN(C)Cc3nc(CC4CC4)no3)nc12,-11.8
2,O=C(CSc1nc2ncccc2[nH]1)Nc1ccc2c(c1)OCO2,9.63
3,O=C(CCc1nnc2n(CCc3ccccc3)c(=O)c3ccccc3n12)NCCCN1CCCCC1,-77.6
4,Cc1cc(=O)n2[nH]c(C(F)(F)F)c(-c3ccccc3)c2n1,3.6
5,CC(=O)Oc1ccc(/C=C(\NC(=O)c2ccco2)C(=O)NCc2ccccc2)cc1,-68.3
6,Cc1ccccc1CNC(=O)CCCn1ncn2c(cc3occc32)c1=O,-14.7
7,CCC(=O)N/N=C(\C)CC(=O)Nc1cccc([N+](=O)[O-])c1,9.57
8,CN(CC(=O)NCCC1=CCCCC1)S(=O)(=O)c1ccc2c(c1)c(=O)n(C)c(=O)n2C,-64.9
9,N#CC1=C(N)Oc2n[nH]c(-c3cccs3)c2C1C1CCCCC1 (stereo not drawn),8.73
10,CCc1cccc(C)c1NC(=O)CSc1nc(-c2ccccc2F)nc2nc[nH]c12,3.31
11,Cc1cc2c(c(=O)n1CCCn1ccnc1)C(c1ccco1)C(C#N)=C(N)O2 (stereo not drawn),-3.23
12,CN1CCc2c(sc(NC(=O)c3ccc4ccccc4c3)c2C(N)=O)C1.Cl,-5.05
13,CCC1(C)Cc2c(sc3nc(SC)n(Cc4ccccc4)c(=O)c23)CO1 (stereo not drawn),6.63
14,CCCS(=O)(=O)c1c(S(=O)(=O)CCC)c2ccccn2c1C(=O)OC,-7.5
15,COc1cc(C(=O)N2CCN(C/C=C/c3ccccc3)CC2)cc(OC)c1C,-30.2
16,C=CCN(CC=C)C(=O)C1CC(=O)N(c2ccc(Br)cc2)C1 (stereo not drawn),-59.2
17,COc1ccc(/C=C/CN2CCCC(CO)(Cc3cccc(Cl)c3)C2)cc1 (stereo not drawn),-50.8
18,N#Cc1c2c(nc(N)c1-c1ccccc1)CCCCC2,7.02
19,Cc1c(C)c2ccc(OCC(=O)N3C[C@H]4C[C@@H](C3)c3cccc(=O)n3C4)c(C)c2oc1=O,1.39

row,Structure (SMILES),"hERG current change (%, negative = inhibition) at 10uM [%]"
1,O=C(c1ccc2c(c1)N(Cc1ccccc1)CCS2)N1CCC2(CC1)OCCO2,-56.1
2,CS(=O)(=O)c1cccc(C(=O)NCc2ccccc2)c1,-0.394
3,CCCS(=O)(=O)N1CCCC(C(=O)NCCc2ccccc2)C1 (stereo not drawn),-1.02
4,Cc1cn2c(N)c(/C=C3\C=Nc4ccccc43)c(=O)nc2s1,2.43
5,Cc1ccc(NC(=O)[C@@H]2CCCN2S(=O)(=O)c2ccccc2C(F)(F)F)cc1S(=O)(=O)N1CCOCC1,-21.4
6,Clc1ccccc1OCCN1CCCCC1,-16.2
7,Cc1ccc(S(=O)(=O)Cn2nnnc2C(c2ccc(F)cc2)N2CCC(C(N)=O)CC2)cc1 (stereo not drawn),-44.1
8,Cc1ccc2nc(/C(C#N)=C\c3ccc(Oc4ccc(C(F)(F)F)cc4[N+](=O)[O-])cc3)[nH]c2c1,20.8
9,Br.C=CCn1c(=N)n(CC(=O)c2ccc(Br)s2)c2ccccc21,-58.6
10,CC(C)Cn1c(N2CCN(C(=O)/C=C/c3ccccc3)CC2)nc2ccccc21,-69.1
11,CC(=O)Nc1cccc(N/C(N)=N/c2nc(C)cc(C)n2)c1,4.87
12,Cc1ccc(C(=O)Nc2nc3ccccc3c(=O)s2)cc1,15.9
13,CCOC(=O)c1c(NCc2ccc3c(c2)OCO3)c2ccccc2[nH]c1=O,-10.8
14,Cc1ccc(S(=O)(=O)N(C)c2ccccc2)cc1,-11.8
15,CN(C)S(=O)(=O)c1ccc(N2CCCC2)c(C(=O)N2CCN(c3ccc([N+](=O)[O-])cc3)CC2)c1,-76.7
16,O=C(c1ccccc1)c1coc2ccc(O)c(Cl)c12,-10.9
17,COc1ccc(-n2c(SCC(=O)Nc3ccc4c(c3)OCO4)nc3c(c2=O)SCC3)cc1,-10.9
18,CCNC(=S)NNC(=O)CCn1cc(C)cn1,20.7
19,Cc1ccc(S(=O)(=O)c2c(N)n(CCCO)c3nc4ccccc4nc23)cc1,-21.4
